The campaign covered roughly 1,100 compounds. About 350 (32%) were called active. No rule for the calls is given here. These entries were drawn from the full list. Results with a measured potency or affinity are listed apart.
experiment: CEM21 lymphoblast cell cytotoxicity, dose response, cytotoxicity control for viral fusion inhibitor project, CellTiter-Glo luminescence, cherry-picked (AID 652042); settings: CEM21 cells viability, CellTiter-Glo ATP luminescence, 24 h; series mostly up to 35 µM; activity change, negative = cytotoxicity: at the top concentration

Structure (SMILES) | activity change, negative = cytotoxicity
COc1ccc(OC)c(-c2cc(C(=O)Nc3c(C)nn(Cc4ccc(Cl)cc4)c3C)no2)c1 | -11.3% (inactive)
Cc1ccc(CSCCNC(=O)c2ccc(Cl)c(S(=O)(=O)N3CCOCC3)c2)cc1 | -18.7% (inactive)
COc1ccc([C@@H]2[C@@H]3C(=O)N(C(C)(C)C)C(=O)[C@@H]3[C@]3(CC(C)C)C(=O)N(c4ccc(C(F)(F)F)cc4)C(=O)N23)cc1 | 0.418% (inactive)
CC1(C(=O)NCc2ccc3c(c2)OCO3)CCN1Cc1csc2ccccc12 (stereo not drawn) | -10.1% (inactive)
O=C(c1ccc(Cl)s1)N1CCN(c2nc3ccccc3s2)CC1 | -12.8% (inactive)
CC1CCc2c(sc3ncnc(N4CCOCC4)c23)C1 (stereo not drawn) | -0.353% (inactive)
CCN1C(=O)[C@H]2[C@@H](c3ccc(C)cc3)N3C(=O)N(c4ccc(C(F)(F)F)cc4)C(=O)[C@@]3(CC(C)C)[C@H]2C1=O | -11.3% (inactive)
CCOc1c(C)cnc2c1c(=O)n(Cc1ccc(Cl)cc1)c(=O)n2C | -4.47% (inactive)
Cc1ccc2cc(C#N)c(NCCNC(=O)C3CC3)nc2c1C | -7.75% (inactive)
COc1ccc(S(=O)(=O)Nc2ccc3c(c2)CC(=O)N([C@@H](C)CO)C[C@H](C)[C@H](CN(C)S(=O)(=O)c2cccs2)O3)cc1 | 0.186% (inactive)
COc1ccc(CCC(C)NCc2cc(OC)cc(OC)c2)cc1 (stereo not drawn) | -6.55% (inactive)
CCCc1cc(C(=O)NCc2ccc(OC)cc2)no1 | -1.74% (inactive)
Cc1ccc(OCCN2CCN(c3ncnc4sc(C)c(C)c34)CC2)cc1 | -27.5% (inactive)
COc1cc(C(=O)N2CCN(c3ncnc4sc(C)c(C)c34)CC2)cc(OC)c1OC | -21.1% (inactive)
CN(C)C(=O)C[C@H]1C[C@@H]2c3cc(NC(=O)NC4CCCCC4)ccc3O[C@@H]2[C@H](CO)O1 | 4.2% (inactive)
CCN(C[C@H]1N[C@@](C)(C(=O)OC)[C@H]2C(=O)N(Cc3ccccc3)C(=O)[C@@H]12)C(=O)c1ccc(C(C)(C)C)cc1 | -7.41% (inactive)
O=C(Nc1ccc(Oc2ccccc2)cc1)c1csc([C@H]2C[C@H](O)[C@@H](CO)O2)n1 | -16.4% (inactive)
c1csc(CNc2ncnc3sccc23)c1 | -7.21% (inactive)
CCN(CC(=O)Nc1cc(Cl)ccc1C)C(=O)c1ccc(=O)n(Cc2ccccc2)n1 | 0.209% (inactive)
O=C(NCC(=O)N1CCN(c2ncccn2)CC1)c1ccccc1OC(F)F | -0.419% (inactive)
O=C(Nc1ccc(N2CCN(C(=O)c3ccccc3)CC2)c(Cl)c1)c1cccnc1 | -16.1% (inactive)
O=C(CCCn1c(=S)[nH]c2cc3c(cc2c1=O)OCO3)N1CCN(c2ccc(Cl)cc2)CC1 | -10.7% (inactive)
S=c1[nH]cc(-c2ccccc2)n1-c1cccc(Cl)c1 | -0.899% (inactive)
CCOc1ccc(NC2c3ccccc3C(=O)N2Cc2ccco2)cc1 (stereo not drawn) | -2.14% (inactive)

Structure (SMILES) | activity change, negative = cytotoxicity
CC1CN(S(=O)(=O)c2cc(C(=O)NCCC3=CCCCC3)ccc2Cl)CC(C)O1 (stereo not drawn) | -1.11% [at 8 µM] (inactive)
COc1ccc(Cl)cc1NC(=O)Nc1cnccn1 | 0.955% (inactive)
COc1ccc(OCC(=O)Nc2cc(-c3nn(C)c(=O)c4ccccc34)ccc2OC)cc1 | -3.59% (inactive)
COC(=O)[C@@]1(Cc2ccccc2)[C@H]2C(=O)N(Cc3ccccc3)C(=O)[C@H]2[C@H]2CN=C(SCc3ccc(C#N)cc3)N21 | -6.15% (inactive)
O=C(CN1C(=O)c2ccccc2S1(=O)=O)c1ccc2c(c1)OCCCO2 | -0.421% (inactive)
CCc1ccc(-c2nc(CN3CCC(C(=O)NCCc4ccc(OC)c(OC)c4)CC3)c(C)o2)cc1 | -24.4% (inactive)
Cc1oc(-c2ccccc2F)nc1CN1CCC(C(=O)NCCC2=CCCCC2)CC1 | -12.8% (inactive)
CN1CC(c2ccccc2)C2(COc3ccccc3C2=O)C12C(=O)Nc1ccccc12 (stereo not drawn) | -15.8% (inactive)
COc1ccccc1S(=O)(=O)n1cc(Cc2ccccc2)c(N)n1 | -1.81% (inactive)
CCOC(=O)c1c(CSc2ccccc2)oc2cc(Br)c(O)c(CN(C)C)c12 | -17.8% (inactive)
CC(=O)C1=C(C)NC(=S)NC1c1ccccc1 (stereo not drawn) | -0.735% (inactive)
c1ccc2c(c1)ncn2CCCCOc1ccc2c(c1)CCC2 | 1.14% [at 8 µM] (inactive)
C[C@H]1CNC(=O)c2c(C(=O)N3CCN(c4ccccc4)CC3)ncn21 | -0.09% (inactive)
CC1CCN(C(=O)c2ncn3c2C(=O)NC[C@@H]3C)CC1 | -3.77% (inactive)
Cc1ccc(NS(=O)(=O)c2cc(C(=O)N(C)C3CCN(C)CC3)ccc2Cl)cc1Cl | -1.93% (inactive)
Cn1c(CN2CCCCC2)nc2cc(NC(=O)c3ccc(Cl)cc3)ccc21 | -23.7% (inactive)
COc1ccc2[nH]c(=O)c(CN(Cc3nnnn3Cc3ccccc3)CC3CCCO3)cc2c1 (stereo not drawn) | -6.18% (inactive)
COc1ccc(OCC(=O)Nc2ccccc2N2CCCCC2)cc1 | -36.7% (inactive)
CCC(C)(C)NC(=O)C(c1ccccc1F)N(Cc1ccco1)C(=O)c1csnn1 (stereo not drawn) | 1.6% (inactive)
CO[C@@H]1CN(C)C(=O)c2cc(NC(=O)Nc3ccc(Cl)cc3)ccc2OC[C@H](C)N(C)C[C@H]1C | -16% (inactive)
CC[C@@]1(C(=O)OC)N[C@H](CN(C)C(=O)Nc2ccc(F)cc2)[C@@H]2C(=O)N(Cc3ccccc3)C(=O)[C@@H]21 | -3.66% (inactive)
Cc1nc2sc(C(c3ccco3)N3CCC(Cc4ccccc4)CC3)c(O)n2n1 (stereo not drawn) | -4.26% (inactive)
CN(C)C(=O)C[C@@H]1C[C@H]2c3cc(NS(=O)(=O)c4ccc(F)cc4)ccc3O[C@H]2[C@H](CO)O1 | -7.21% (inactive)
O=C(CN1CCN(Cc2ccc(Cl)cc2)C1=O)NCCCN1CCN(c2ccc(F)cc2)CC1 | -15.2% (inactive)

Structure (SMILES) | activity change, negative = cytotoxicity
Clc1ccc(-c2csc3ncnc(NCCN4CCOCC4)c23)cc1 | -7.06% (inactive)
CC(C)CN(C(=O)c1ccc(S(=O)(=O)N2CCCCC2)cc1)C1CCS(=O)(=O)C1 (stereo not drawn) | 1.04% (inactive)
CC[C@@]12C(=O)N(c3ccc(C)cc3)C(=O)N1[C@H](c1ccc(Br)cc1)[C@@H]1C(=O)N(C(C)(C)C)C(=O)[C@@H]12 | -10.3% (inactive)
O=c1[nH]c(=O)n([C@H]2C[C@H](O)[C@@H](CO)O2)cc1F | -12% (inactive)
COc1ccc(C(O)(C2CCCCC2)C(CN2CCOCC2)c2ccccc2)cc1 (stereo not drawn) | -24.5% (inactive)
CC(C)(COC(=O)C(c1ccccc1)c1ccccc1)CN1CCOCC1 | -1.1% (inactive)
CCOc1ccc(OCc2cccc(C(=O)N3CCOCC3)c2)cc1 | -3.5% (inactive)
CCOc1ccc(C(=O)C2CCN(CC(=O)Nc3ccccc3N3CCOCC3)CC2)cc1 | -23.5% (inactive)
CCCNC(=O)c1ccccc1NC(=O)c1ccccc1N(C)S(=O)(=O)c1ccccc1 | -20.5% (inactive)
Cc1[nH]nc2ncc(C(=O)c3ccccc3O)cc12 | -15.7% (inactive)
CCN1CCN(S(=O)(=O)c2ccc(Cl)c(C(=O)Nc3ccccc3N3CCCC3)c2)CC1 | -8.82% (inactive)
O=C(CCC(=O)N1CCN(S(=O)(=O)c2ccc3ccccc3c2)CC1)Nc1cc(Cl)cc(Cl)c1 | -20.9% (inactive)
CCCCCCc1nc2ccccc2c(=O)n1NC(=O)c1c(O)c2c(n(CC(C)C)c1=O)CCCC2 | -24.4% (inactive)
CC[C@@]12C(=O)N(c3cccc(Br)c3)C(=O)N1[C@H](c1ccc(OC)cc1)[C@@H]1C(=O)N(C(C)(C)C)C(=O)[C@@H]12 | -0.201% (inactive)
CN(Cc1ccc(Cl)cc1Cl)C(=O)c1cccc(S(=O)(=O)N2CCN(c3ccccc3)CC2)c1 | -6.85% (inactive)
Cc1ccc(C)c(-n2cc(CNCCCn3cccn3)c(-c3ccccc3)n2)c1 | -22.4% (inactive)
O=C1NCCN(Cc2cccc(Oc3ccccc3)c2)C1CC(=O)N1CCCCC1 (stereo not drawn) | -2.45% (inactive)
Cc1cc(Cl)c(S(=O)(=O)N2CCCC2)cc1OCC(=O)NC1CCCCC1 | -14.6% (inactive)
Cc1cc(Cl)c(S(=O)(=O)N2CCSCC2)cc1OCC(=O)NC1CCCCC1 | -7.4% (inactive)
CN(C)CCn1c(=O)n(-c2cccc(Cl)c2)c(=O)c2c3c(sc21)CCCCC3 | -6.49% (inactive)
CCC(C)NS(=O)(=O)c1ccc(S(=O)(=O)N2CCCC3(CCCCC3)C2)cc1 (stereo not drawn) | -24.4% (inactive)
O=C(COC(=O)c1ncc(Cl)c(Cl)c1Cl)NCc1cccs1 | -5.63% (inactive)
Cc1nc2ccccc2c2c1CC(C(C)(Cl)Br)O2 (stereo not drawn) | -20.6% (inactive)
COc1cc2oc(=O)cc(-c3ccc(-c4ccc(CO)cc4)cc3)c2c(OC)c1OC | -6.13% (inactive)

Structure (SMILES) | activity change, negative = cytotoxicity
COc1ccccc1N/C(N)=N/c1nc(CSc2ccc(C)cc2)cc(=O)[nH]1 | -3.89% (inactive)
C=CCN=C1NN=C(c2cc(C)n(CCOC)c2C)CS1 | -14.8% (inactive)
CN1C(=O)c2cc(NS(=O)(=O)c3ccccc3F)ccc2OC[C@@H]2O[C@H](CC(=O)NC3Cc4ccccc4C3)CC[C@@H]21 | -17.1% (inactive)
Cn1c(C(=O)NCCCN2CCN(c3ccccc3F)CC2)cc2c(=O)[nH]c3ccccc3c21 | -14% (inactive)
Cc1cccc(/C=N\Nc2cn[nH]c(=O)c2Cl)c1 | -9.97% (inactive)
COC(=O)[C@]1(C)N[C@H](CN(C)C(=O)Nc2ccc(Cl)cc2)[C@@H]2C(=O)N(Cc3ccccc3)C(=O)[C@@H]21 | -16.4% (inactive)
COCCn1nnnc1CN(CCc1ccccc1)Cc1cc2cc(OC)ccc2[nH]c1=O | -11.6% (inactive)
COc1ccc2[nH]c(=O)c(CN(Cc3cccs3)Cc3nnnn3Cc3ccccc3)cc2c1 | -12.9% (inactive)
Cc1cc(NC(=O)CCC(=O)N(C2CC2)C2(C(=O)NC3CCCC3)CCC(C)CC2)no1 (stereo not drawn) | -0.639% (inactive)
CCOC(=O)CN1CCCc2nc(C)c(C)cc21 | 1.49% (inactive)
Cn1c(SCc2nc(-c3ccc(Cl)cc3)no2)nnc1-c1cccs1 | -9.46% (inactive)
CCNc1ncnc2c1cnn2C1CCCO1 (stereo not drawn) | 12.2% (inactive)
COc1cc(OC)cc(C(=O)N[C@H](C(=O)NCCc2c[nH]c3ccccc23)C(C)C)c1 | -2.28% (inactive)
COc1cc(CNCc2ccc(OC)c3ccccc23)cc(OC)c1OC | -20% (inactive)
N#Cc1c(NCc2ccccc2)ccnc1NCc1cccnc1 | -4.41% (inactive)
Cc1nc2ccccc2nc(C)c1=NOCc1cccc(Cl)c1 | -18.9% (inactive)
COc1ccc(-c2nn(C)c(=O)c3ccccc23)cc1NC(=O)Cn1nc(C)c2ccccc2c1=O | -6.97% (inactive)
Cc1ccc(C(=O)Nc2cnc3ccccc3c2)cc1 | -5.04% (inactive)
COc1ccc(-c2c(C)nn3c(C(F)(F)F)cc(C)nc23)cc1 | -1.04% (inactive)
C=CCNc1nc2c(c(=O)n(C)c(=O)n2C)n1CCCCCC | -17.9% (inactive)
O=C(CNC(=O)c1cccc(-n2cccc2)c1)Nc1ccccc1Br | 1.95% (inactive)

Reference: PubChem BioAssay AID652042 (Broad Institute, 2013)
